The results in this text go back to PubChem BioAssay (EPA / NIEHS).

Several values for one entry are separate records, joined by “and”; a condition that tells them apart may be missing. Equal values may be shown once. A structure can be active in one record and inactive in another. Activity calls are given as the source filed them. Rule for the calls: active = hit-call score of the fitted dose curve at least 0.9, where 1 is the maximum; inactive = score below 0.9.

This test in a line: CCTE_Padilla_ZF_144hpf_TERATOSCORE: (Legacy) CCTE's 144 Hour Post-fertilization zebrafish Assay Teratoscore, Padilla Lab (AID 2283679).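 For AC50: teratogenicity score from eye scoring of death hatching and malformations at 144 hpf; higher score means more developmental defects relative to DMSO baseline.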 An excerpt: CCTE_Padilla_ZF_144hpf is a whole embryo, multiplexed assay. Zebrafish embryos were exposed to chemicals starting 6 hr post-fertilization for 5 days in 96-well plates. Developing larvae were examined microscopically daily for malformation and mortality.CCTE_Padilla_ZF_144hpf_TERATOSCORE is one of one assay component(s) measured or calculated from the CCTE_Padilla_ZF_144hpf assay. It is designed to make measurements of developmental malformations and mortality as detected with brightfield microscopy.Data from the assay component CCTE_Padilla_ZF_144hpf_TERATOSCORE was analyzed into 1 assay endpoint. This assay endpoint, CCTE_Padilla_ZF_144hpf_TERATOSCORE, was analyzed in the positive analysis fitting direction relative to DMSO as the negative control and baseline of activity. Using a type of morphological reporter, gain-of-signal activity can be used to understand changes in developmental defect as they relate to the whole embryo. To generalize the intended target to other relatable targets, this assay endpoint is annotated to the malformation intended target family, where the subfamily is total.
Zebrafish husbandry: Wild type adult zebrafish (Danio rerio; undefined outbred stock obtained from Aquatic Research Organisms, Hampton, NH, 03842) were housed in an AAALAC-approved animal facility at 28C with a 14:10 h light: dark cycle (lights on at 08:30 h). Adult fish (2-3 females per male; density = 15-20 adults per tank) were kept in one of several 9-liter (L) flow-through colony tanks (Aquaneering Inc., San Diego, CA). All adults in a colony tank were placed in a 2 L (static) breeding tank (Aquatic Habitats, Apopka, FL) one hour prior to light onset. Typically, adults from two to three colony tanks were mated on the same day. Two hours after light onset the adults were returned to the colony tank. All embryos were gathered from each breeder tank, pooled, and placed in a 28C water bath for 2 h, followed by two washes with 0.06% bleach (v/v) in 10% Hanks' Balanced Salt Solution (13.7 mM NaCl 0.54 mM KCl, 25 uM Na2HPO4, 130 uM CaCl2 100 um MgSO4 and 420 um NaHCO3,), hereafter referred to as Hanks' solution, for 5 min in order to remove any residual bacteria or fungi. Immediately following washing, the embryos were examined, and healthy embryos were separated from dead or unfertilized eggs and moved into fresh Hanks'. Single Concentration Study: The chemicals were arrayed on a 96-well stock plate, 80 chemicals per plate, 20 mM concentration of each, with 16 DMSO (vehicle) controls. The embryos were exposed to the chemicals (80 Mfinal concentration, renewed daily) by immersion from 0 dpf until 5 dpf. Eighty micromolar was chosen as the highest concentration for two reasons (1) because the stock solutions were prepared at 20 mM in 100% DMSO. On 6 dpf, each embryo/larva was assessed for viability, hatching status and malformations. There were 4 embryos per concentration per chemical (each embryo on a separate microtiter plate). […] Chemical exposures: Zebrafish embryos were exposed in 96-well plates. Briefly, on day 0, approximately 6-8 h after fertilization, zebrafish embryos (with chorions) were placed 1 embryo per well in Millipore Multiscreen Nylon mesh plates (catalog number MANMN4050, Millipore Corp, Bedford, MA) and exposed to nominal concentrations of the chemicals. In each well, 1 ul of the chemical in DMSO from the stock plate was diluted with 250 ul of 10% Hanks' solution; the final DMSO concentration was 0.4% (v/v) in all wells; vehicle controls receives DMSO only. Each plate was sealed with a non-adhesive material (Type A, BioRad, Hercules, CA), covered with a lid, and wrapped in Parafilm to minimize evaporation. All embryos and larvae were kept in a 26C incubator with a 14:10 h light-dark cycle (with lights on at 08:30 h and off at 22:30 h). […]
By AC50 is commonly meant the concentration giving half of the maximal activity seen. As for `CCOC(=O)C(C)Oc1ccc(Oc2cnc3cc(Cl)ccc3n2)cc1` (stereo not given), the AC50 was 1.7 µM (active).

Take `COCCO`: the result was inactive.

For `CCCCCCC(C)OC(=O)COc1nc(F)c(Cl)c(N)c1Cl` (stereo not given), the AC50 is 46.9 µM (active).

On to `CCC(C)OC(=O)N1CCCCC1CCO` (stereo not given), for which the result was inactive.

As to `S=C([S-])NCCNC(=S)[S-].[Mn+2]`, the AC50 is 1.04 µM (active).

For `CCCN(CCC)C(=O)SCC`, the outcome was inactive.

`COC(=O)c1ccc(I)cc1S(=O)(=O)NC(=O)Nc1nc(C)nc(OC)n1`: the compound was classed as inactive.

For `CCOC(=O)C(C)Oc1ccc(Oc2nc3ccc(Cl)cc3o2)cc1` (stereo not given), the AC50 is 2.06 µM (active).

Turning to `CCN(Cc1c(F)cccc1Cl)c1c([N+](=O)[O-])cc(C(F)(F)F)cc1[N+](=O)[O-]`, the AC50 was 0.00783 µM (active).

For the compound `c1ccc(Nc2ccccc2)cc1`, the half-maximal activity concentration (AC50) is 64 µM (active).

With `C[C@]12CC[C@@H]3c4ccc(O)cc4C[C@@H](CCCCCCCCCS(=O)CCCC(F)(F)C(F)(F)F)[C@H]3[C@@H]1CC[C@@H]2O` (stereo not given in full), the compound was called inactive.

Regarding `COC(=O)c1ccc(CNS(C)(=O)=O)cc1S(=O)(=O)NC(=O)Nc1nc(OC)cc(OC)n1`, the compound was called inactive.

As for `S=C(S)NCCNC(=S)S.[Mn+2].[S-]C([S-])=NCCN=C([S-])[S-].[Zn+2]`, the AC50 was 29.3 µM (active) and the result was inactive.

As for `COC(=O)c1ccccc1C(=O)O`, the compound was called inactive.

Regarding `CC(=O)[C@H]1CC[C@H]2[C@@H]3CCC4=CC(=O)CC[C@]4(C)[C@H]3CC[C@]12C`, the AC50 is 8.03 µM (active).

`CC(C)CCCCCCc1ccc(O)cc1`: the AC50 was 8.06 µM (active).

For the compound `CSC(=O)c1cccc2nnsc12`, the AC50 was 12.7 µM (active).

Regarding `COC(=O)c1ccccc1S(=O)(=O)NC(=O)Nc1nc(OC(F)F)cc(OC(F)F)n1`, the AC50 was 3.02 µM (active).

In the case of `Oc1ccc(C(c2ccc(O)cc2)C(Cl)(Cl)Cl)cc1`, the AC50 is 17.1 µM (active).

For the compound `CCCCC(CC)COC(=O)c1ccccc1C(=O)O` (stereo not given), the AC50 is 0.608 µM (active).

Regarding `OB(O)O`, the call was inactive.

For `N#CSCSc1nc2ccccc2s1`, the AC50 was 0.651 µM (active).

Regarding `COc1c(Cl)ccc(Cl)c1C(=O)O`, the call was inactive.

With `CC(C)(c1ccc(O)cc1)c1ccc(O)cc1`, the AC50 was 57 µM (active) and 66.2 µM (active).

In the case of `CCOC(=O)c1ccc(O)cc1`, the AC50 was 62.6 µM (active).

As for `C#C[C@]1(O)CC[C@H]2[C@@H]3CCC4=CC(=O)CC[C@@H]4[C@H]3CC[C@@]21CC`, the call was inactive.

As for `CCCCCOC(=O)COc1cc(N2C(=O)C3=C(CCCC3)C2=O)c(F)cc1Cl`, the AC50 was 3.14 µM (active).

For the compound `CCN(CC)C(=O)c1cccc(C)c1`, the outcome was inactive.

Regarding `C#CCOC(=O)[C@@H](C)Oc1ccc(Oc2ncc(Cl)cc2F)cc1`, the AC50 was 0.593 µM (active).

`CCOC(=O)COc1cc(-n2ncc(C(F)(F)F)c(C)c2=O)c(F)cc1Cl`: the AC50 is 0.458 µM (active).

Turning to `COc1nc(C)nc(NC(=O)NS(=O)(=O)c2ccccc2OCCCl)n1`, the compound was called inactive.

With `O=C(O)C1(C(=O)Nc2ccc(Cl)cc2Cl)CC1`, the AC50 is 22.7 µM (active).

For the compound `c1ccc2[nH]c(-c3cscn3)nc2c1`, the AC50 is 52.8 µM (active).

In the case of `C[C@]12C[C@H](O)[C@H]3[C@@H](CCC4=CC(=O)CC[C@@]43C)[C@@H]1CC[C@@H]2C(=O)CO`, the compound was called inactive.

As to `O=C(c1ccc(O)cc1O)c1ccc(O)cc1O`, the AC50 was 95.2 µM (active).

As for `CCCOC(=O)NCCCN(C)C`, the compound was classed as inactive.

As for `CCCOC(=O)c1ccc(C(=O)OCCC)nc1`, the AC50 was 1.7 µM (active).

On to `CC1(C)C(C=C(Cl)Cl)C1C(=O)OCc1cccc(Oc2ccccc2)c1` (stereo not given), for which the AC50 was 3.31 µM (active).

As to `CCCCC(CC)CN1C(=O)C2C3C=CC(C3)C2C1=O` (stereo not given), the AC50 was 13 µM (active).
